Assay results reported in the supplement of paper PMC6555819.

What was measured:
Test in all cases: PBM binding z-score (relative to random genomic background probes); higher = stronger binding; sequences stand for … in GC…GCGATTGACAGCGTAGAATGAAGG
[1] = tested on: RARb homodimer (NR concentration 270 nM)
Method in brief: (§1)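 Antibodies against each partner of ligand-free nuclear receptor dimers (one per run) detected binding on custom Agilent 4×180K protein-binding microarrays after 1 h incubation. The double-stranded probes had 34-nt variable regions carrying direct-repeat seeds, single-nucleotide variants, half-site ablations and random human genomic background sequences. Binding z-scores, from regression-normalized fluorescence, use the random background probes as reference.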

[2] = tested on: RARg:RXRa (NR concentration 270 nM, RXRa partner concentration 90 nM)
Method in brief: as §1

[3] = tested on: RARg homodimer (NR concentration 270 nM)
Method in brief: as §1

[4] = tested on: RXRa DBDmut IVT, anti-RXR (DBD mutation: RXRa K156A/R161A, NR concentration 90 nM)
Method in brief: as §1

[5] = tested on: RXRa homodimer (NR concentration 180 nM)
Method in brief: as §1

[6] = tested on: THRa:RXRa (NR concentration 90 nM, RXRa partner concentration 90 nM)
Method in brief: as §1

[7] = tested on: THRa homodimer (NR concentration 90 nM)
Method in brief: as §1

[8] = tested on: VDR homodimer (NR concentration 270 nM)
Method in brief: as §1

Sequence | PBM binding z-score [1] | PBM binding z-score [2] | PBM binding z-score [3] | PBM binding z-score [4] | PBM binding z-score [5] | PBM binding z-score [6] | PBM binding z-score [7] | PBM binding z-score [8]
TCTTGTAGATCAGCCGGTTAAGAAAGCTGGCCAA | -0.307 | -0.542 | -0.822 | 0.73 | -0.222 | -0.482 | -0.883 | -0.659
TGAATGAGGTTATAAGATTAGGGAACGTTGCAAA | 0.24 | 1.43 | 1.01 | 0.551 | 1.87 | 1.68 | 0.15 | 0.323
TCGAGTAGGTTAGTCCGGGCATTCAGCCAACATA | 0.125 | -0.242 | -0.282 | 0.0956 | -0.186 | 0.527 | -0.31 | -0.163
CCTGCTAGGTCATGGTAAGCTAATCTACAGTATG | 2.79 | 3.8 | 4.48 | 1.84 | 2.62 | 2.98 | 1.22 | -0.214
ATCTCTAGGTAAGACTCAGTACAGTGAAGAACGC | 0.3 | 0.259 | 0.586 | 0.238 | 0.176 | 0.369 | 0.766 | 0.66
GATACAGGGTCAAGGCTAGAGTACGCGTATTGAT | 3.75 | 5.53 | 5.01 | 2.4 | 5.93 | 3.52 | 1.23 | 2.36
ACTAGTTGGTCAGCTGAAGTCACACACAATTCGG | 0.741 | 0.686 | 0.796 | 0.337 | 0.297 | 0.346 | -0.0517 | 0.0981
AGTCAAAGTTCACTATGTAACGTAAGATTCAGCT | 3.66 | 4.55 | 5.44 | 4.2 | 3.68 | 1.36 | -0.244 | 3.86
CCTACTGGGCTAAGGTCATTGATCAGTCAAAGCA | 3.59 | 4.14 | 3.51 | 1.83 | 4.07 | 3.95 | 4.04 | 2.94
TGAATGAGGGTATAAGATCAGGGAACGTTGCAAA | -0.0361 | 0.617 | 0.546 | -0.155 | 0.383 | 0.461 | -0.277 | 0.159
AGAAGGAGGTTAAGATCAGGGAAACAGAATACAT | 1.51 | 1.73 | 1.36 | 0.0542 | 1.96 | 1.94 | 0.811 | 0.91
GCTGCTAGGGCAGGTTGGTCAGCTAACGGGTACG | 0.705 | -0.148 | 0.544 | -0.241 | -0.467 | -0.443 | -0.665 | -0.232
CGTACTAGGTCAAGGACAGTGAATCTCCGCACGC | 3.14 | 3.81 | 4.64 | 1.21 | 2.53 | 3.22 | 2.42 | 0.444
GCTCGGAGGACAAGGTCAGAACTTTGTCCGTAGA | 2.83 | 3.15 | 3.26 | 0.38 | 2.6 | 2.67 | 0.989 | 0.595
TAGCCTAGGTCAGATCGGGCCTGTATACGCTATA | 1.97 | 2.53 | 3.21 | -0.396 | 1.29 | 2.64 | -0.216 | -0.157
CAGCCTAGGTCACGGCCAGTATAGGAGGAACGTT | 3.53 | 5.27 | 5.72 | 1.1 | 4.43 | 3.65 | 1.98 | 0.435
ATATGTGGGTTACATCCGGGTCATTCAGGCTATG | 2.79 | 3.53 | 1.94 | 1.08 | 3.17 | 3.75 | 3.01 | 3.65
CAGTCTAGGTCAGGGCCAGTATAGGAGGAACGTT | 2.84 | 3.02 | 3.96 | 0.701 | 1.55 | 2.42 | 1.52 | 0.322
TCGTGTAGGTTACCAATGGGGCATTCAGCTTTCT | 1.15 | 1.46 | 0.613 | 0.901 | 0.634 | 0.276 | 0.371 | -0.0857
GATACAGGGTCAGCTAGAGGCCAAAGTATGGAAA | 3.52 | 7.25 | 5.27 | 1.21 | 4.76 | 3.25 | 0.447 | 1.3
TTTTGTAGATCAACAGGAGGTTAAGAAAGATCGA | 0.787 | 1.04 | 0.47 | -0.291 | 1.23 | 1.23 | 0.167 | 0.336
CCTACTGGGCCAAGGTCATTCATCAGTCAAAGCA | 3.52 | 3.84 | 3.48 | 1.7 | 3.42 | 3.44 | 2.53 | 3.56
ATATGTAGGTTATCTGGTCATTCAGTTTGCGCAT | 1.34 | 1.39 | 1.15 | 1.08 | 1.46 | 0.737 | 0.562 | 1.07
TCTTGTAGATCAGCAGGTTAAGTAAGCTGGCCAA | 0.124 | -0.106 | -0.396 | 0.597 | 0.384 | 0.37 | -0.0624 | -0.499
CCGACTGGGGCCTAAGGTTACCATAAGCCAGCCC | 1.1 | 0.451 | -0.117 | -0.875 | 0.652 | 2 | 1.26 | 0.0794
CGTCCAAGGTCAAGGTCGGTGAAAGAGACTCGAA | 4.27 | 6.3 | 6.78 | 3.67 | 5.99 | 4.11 | 2.88 | 2.44
CAGCCTATGTCAGGGCCAGTATAGGAGGAACGTT | 0.243 | 0.116 | 0.219 | -0.685 | -0.248 | -0.329 | -0.168 | -0.529
CCTACTGGGGCATCAGGTCATTGATATCAACGTT | 2.89 | 2.6 | 2.39 | 0.331 | 1.87 | 3.19 | 2.71 | 2.06
